Experimental data reported in PubChem BioAssay AID1671192 (National Center for Advancing Translational Sciences (NCATS), 2021).
Records with an inconclusive call do not appear. Unmarked numbers belong to inactive results. Calls follow the shape of the dose curve; as a rule, active = well fitted curve in the direction sought with a large enough effect; inconclusive = small, poorly fitted or top-dose-only effect, or another doubt; inactive = no such curve, though single readings can be large or run the other way.

target: Polyunsaturated fatty acid lipoxygenase ALOX15 (Homo sapiens) (UniProt P16050); assay: Counterscreen qHTS for inhibitors of human arachidonate 12S-lipoxygenase (ALOX12): ALOX15 Assay; conditions: purified ALOX15 enzyme activity; series mostly up to 110 µM; activity change, negative = inhibition: at the top concentration; also: 0% is about no effect
In short: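 Xylenol orange–ferric complex formation, read as the 573 nm to 405 nm absorbance ratio, tracks product from 50 uM arachidonic acid turned over for 30 min at RT. Enzyme is 40 nM ALOX15, pH 7.5 HEPES buffer, compound-preincubated 15 min.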

Sequence of Polyunsaturated fatty acid lipoxygenase ALOX15 (Homo sapiens) (P16050 whole entry, looked up): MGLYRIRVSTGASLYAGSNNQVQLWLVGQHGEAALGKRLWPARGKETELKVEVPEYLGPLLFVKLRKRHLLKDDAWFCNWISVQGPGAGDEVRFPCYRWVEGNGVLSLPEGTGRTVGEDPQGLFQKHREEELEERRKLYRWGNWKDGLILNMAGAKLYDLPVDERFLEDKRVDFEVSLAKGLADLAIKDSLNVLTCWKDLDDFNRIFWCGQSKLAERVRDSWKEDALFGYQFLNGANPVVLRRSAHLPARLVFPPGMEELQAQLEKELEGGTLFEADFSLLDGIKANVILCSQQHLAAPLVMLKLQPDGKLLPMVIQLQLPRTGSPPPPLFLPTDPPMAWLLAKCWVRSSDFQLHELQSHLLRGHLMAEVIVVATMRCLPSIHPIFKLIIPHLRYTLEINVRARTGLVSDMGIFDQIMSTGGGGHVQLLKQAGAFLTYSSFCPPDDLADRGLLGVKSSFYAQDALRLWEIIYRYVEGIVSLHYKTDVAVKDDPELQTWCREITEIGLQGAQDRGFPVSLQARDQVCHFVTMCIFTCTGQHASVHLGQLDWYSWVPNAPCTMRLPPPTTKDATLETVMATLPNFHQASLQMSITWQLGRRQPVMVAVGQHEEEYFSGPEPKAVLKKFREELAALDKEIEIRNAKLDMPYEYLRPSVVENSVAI

SMILES	activity change, negative = inhibition
O=C(NC1CC1)c1cc(C2CC2)nc2onc(C3CCNC3)c12 (centres undefined)	-20.2% [at 146 µM]
COCCNC(=O)c1cc(-c2ccc(OC)cc2)nc2onc(C3CCCN3)c12 (centres undefined)	-14.5%
O=C1NCc2ccccc2CC12CCCN2Cc1ccc(Br)cc1 (centres undefined)	-9.25%
CN(c1ccc(Cl)c(Cl)c1)C1CNC1	-16.7% [at 146 µM]
CN(C)CC(=O)N1Cc2ccccc2CC2(CCCN(CC3CCNC3)C2)C1 (centres undefined)	-21.8%
O=C1Nc2ccccc2CN(C/C=C/c2ccccc2)C12CCNC2 (centres undefined)	-5.11% [at 146 µM]
CC1CCCCC1Nc1ncnc2c1CN(C1CCCNCC1)C(=O)CN2C (centres undefined)	-23.7%
CC(=O)NCCC(=O)N1Cc2ccccc2CC2(CCN(CC3CCNC3)CC2)C1 (centres undefined)	11%
Cc1ccc2nc(C3CCN(Cc4cccs4)CC3)[nH]c(=O)c2c1	-12.2% [at 146 µM]
O=C1NCc2ccccc2CC12CCN(Cc1ccc(Br)s1)CC2	-30%
Cc1cc(C)cc(CN2CCC3(Cc4ccccc4CNC3=O)C2)c1 (centres undefined)	-8.12% [at 146 µM]
O=C(c1cc(C2CC2)nc2onc(C3CCCNC3)c12)N1CCC(F)CC1 (centres undefined)	5.09%
CC(C)[S+](=O)([O-])N1CCN(c2ccc(Cl)nn2)C(=O)C1	-25.2% [at 146 µM]
CCN1CCCC2(Cc3ccccc3CN(C(=O)c3ccccc3)C2)C1 (centres undefined)	-13.9% [at 146 µM]
COc1ccc(CN2CCCC23Cc2ccccc2CNC3=O)cc1OC (centres undefined)	-13.2%
COc1cc(CN2CCC3(Cc4ccccc4CNC3=O)C2)cc(OC)c1 (centres undefined)	-3.22%
CCOCCCNc1ncnc2c1CN(C1CCCNCC1)C(=O)CN2C (centres undefined)	1.99%
O=Cc1ccc(-c2ccc(O)cc2)cc1	-0.934% [at 233 µM]
COc1ccc(CN2CCC3(CC(c4cccc(C(F)(F)F)c4)=NO3)C2)cc1 (centres undefined)	-15.6%
